Only some compounds are listed: those with a hit (about 5.7% of all), similar ones and a draw of the others.
ClpP mod = qHTS Assay for Activators of ClpP | Potency, µM (top dose mostly 57.5 µM) | 340,000 tested, 1.9% active | ATP-dependent Clp protease proteolytic subunit (Bacillus subtilis (strain 168)), P80244 | purified B. subtilis ClpP, FRET peptide cleavage, 20 min; active means well fitted falling curve with a large enough effect; inconclusive means small, poorly fitted or top-dose-only effect; inactive means no such curve, though single readings can be large or run the other way; further: the source files actives as falling curves though it sought activators and does not explain the sign; nearly all actives have a fitted effect of over 65% in size
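Buffer: 100 mM Tris/HCl pH8, 100 mM KCl, 0.05% low protease BSA, 2.5% glycerol, 0.01% Tween-20. ClpP 10 microg/mL final; 20 min RT; delta FRET normalized to ADEP and DMSO controls.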
DRD3 antagonist = antagonists of human D3 dopamine receptor; max response, negative = inhibition, %; 360,000 tested, 2.5% active; D3R cells, DiscoveRx beta-arrestin luminescence, antagonist mode; active compounds read low; in the data active means max response below about -50%; inconclusive means no clear call, values can overlap the other calls
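Cells expressing the human receptor were seeded at 1500 cells/well, incubated overnight at 37 degrees C in 5% CO2, then exposed to library compounds with dopamine controls for 90 minutes at 37 degrees C before luminescent detection.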
GLP1R cytotox = cytotoxicity counter-screen for GLP-1 receptor inverse agonists. HEK293 cAMP-luciferase reporter cells, luminescence, 24 h. Potency, µM (doses to about 38.3 µM), most hits filed as inhibitors. 410,000 tested, 0.13% active. AID 624418;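 further: loss of luciferase light is scored as toxicity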
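Here, cytotoxicity is scored as loss of luminescence. The MLSMR collection was tested on cells seeded in medium containing 10% Nu serum, with a 24 hr compound exposure preceded by 12 hours of culture.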
GLP1R inv ag = acts as inverse agonist at human GLP-1 receptor | HEK293 GLP-1R CRE-luciferase, luminescence, 24 h; GLP-1R form is constitutively active | P43220 | Potency, µM (titrated, usually from 38.3 µM), most hits filed as inhibitors | 410,000 tested, 1.6% active; further: nearly all actives have a fitted effect of over 55% in size
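Readout was luciferase luminescence, measured 12 min after detection reagent at room temperature. Beforehand, GLP-1R reporter HEK293 cells had sat 12 h, then received compounds for 24 hr at 37 deg C.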
D3 ag = D3 dopamine receptor (human) agonism; P35462; D3R DiscoveRx beta-arrestin cells, luminescence, 90 min; max activation, %; 410,000 tested, 0.58% active; AID 652048; in the data active means max activation above about 30%
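Cells at 1500/well, incubated overnight, then treated with pinned compounds (dopamine as control) for 90 min at 37 degrees C. DiscoveRx reagent added for 30 - 60 minutes at room temperature; luminescence read.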
GLP-1R agonist = agonists of human GLP-1 receptor; P43220; HEK293 GLP-1R CRE-luciferase, luminescence, 4-6 h; cells express a hypersensitive GLP-1R form; Potency, µM (highest dose often 45.6 µM), usual class: activators; 380,000 tested, 0.007% active
Of the large screens only hits and unclear results are named; the others gave an inactive call. Unless noted, the call rests on the fitted dose curve; in most records, active means well fitted curve in the direction sought with a large enough effect; inconclusive means small, poorly fitted or top-dose-only effect, or another doubt; inactive means no such curve, though single readings can be large; an effect the other way counts as inactive or inconclusive.

Cc1ccc(Cn2ccnc2SCC(=O)Nc2ccccc2C(F)(F)F)cc1	none (no result: DRD3 antagonist, GLP-1R agonist)
O=C(Nc1cccnc1)C1Cc2c(-c3ccco3)ccnc2O1 (centres undefined)	none
CC(C)(C)C(=O)OCCNc1nc(-c2cccs2)nc2ccccc12	none (no result: DRD3 antagonist, GLP1R cytotox, GLP1R inv ag, D3 ag, GLP-1R agonist)
CCN(C(=O)CSc1nnc(-c2cccs2)n1N)c1c(N)n(Cc2ccccc2)c(=O)[nH]c1=O	ClpP mod 35µM
CCOC(=O)c1ccc(N2C(=O)c3[nH]nc(-c4ccc(C)cc4)c3C2c2cccc(F)c2)cc1 (centres undefined)	GLP1R inv ag 10µM (no result: DRD3 antagonist)
Cc1cc(C)c(S(=O)(=O)c2ccccc2)c(OC(=O)c2c(Cl)cc(Cl)cc2Cl)n1	DRD3 antagonist inconclusive, GLP1R cytotox inconclusive, GLP1R inv ag 7.9µM
COc1ccc(CNC(=O)C(C)n2c(=O)cc(C)c3c(C)nn(-c4ccccc4)c32)cc1 (centres undefined)	none (no result: DRD3 antagonist, GLP-1R agonist)
CN(C)CCCN(Cc1ccccc1)C(=S)Nc1ccc(F)c(Cl)c1	GLP1R cytotox inconclusive, GLP1R inv ag 1.8µM (no result: ClpP mod)
CC(C)C(=O)Nc1ccc([N+](=O)[O-])cc1Br	ClpP mod 35µM
CCn1c2ccccc2c2cc(CNCc3ccc(OC)cc3OC)ccc21	GLP1R cytotox inconclusive, GLP1R inv ag 7.9µM
CCC(NC(C)C)C(O)c1ccc(O)c2[nH]c(=O)ccc12 (centres undefined)	D3 ag 35.0, GLP-1R agonist inconclusive
COc1cc(NC(=O)c2nn(-c3ccc(F)cc3)c(=O)n(C)c2=O)cc(OC)c1OC	none (no result: DRD3 antagonist, GLP-1R agonist)
COc1ccc(CN(Cc2ccccc2)C(=O)Nc2ccccc2)cc1COc1ccc(NC(C)=O)cc1	none (no result: DRD3 antagonist, GLP1R cytotox, GLP1R inv ag, D3 ag, GLP-1R agonist)
CCn1cc(Cl)c(C(=O)Nc2ccccc2C(N)=O)n1	D3 ag 47.6
COc1ccc(N2CCN(C(c3ccccc3)c3nnnn3Cc3ccc(F)cc3)CC2)cc1 (centres undefined)	GLP1R inv ag 13µM
CCOc1ccc(NC(=O)c2ccc(-c3nc(COc4ccccc4)c(C)o3)cc2)cc1	none (no result: DRD3 antagonist, GLP-1R agonist)
Cc1noc2ncnc(N3CCCC(C(=O)Nc4cccc(C(F)(F)F)c4)C3)c12 (centres undefined)	GLP1R inv ag inconclusive (no result: DRD3 antagonist, GLP-1R agonist)
Cc1cccc(NC(=O)CSc2nc(-c3cccs3)cc(C(F)(F)F)c2C#N)c1	none (no result: DRD3 antagonist, GLP-1R agonist)
C[C@H](CO)N1C[C@H](C)[C@H](CN(C)C(=O)Nc2ccnc(N3CCOCC3)c2)OCc2cnnn2CCCC1=O	none
O=S(=O)(c1ccc(NC2CCCc3ccccc32)nc1)N1CCOCC1 (centres undefined)	ClpP mod 32µM
O=c1c2ccccc2ncn1-c1ccc(Cl)cc1[N+](=O)[O-]	GLP1R inv ag inconclusive
COc1cccc(CNC(=O)c2cc(S(=O)(=O)N3CCCCC3)c[nH]2)c1	none
COc1cc2c(cc1OC)C1=NC(=O)CN1C(SCc1ccc(C)cc1)=N2	ClpP mod 20µM
CN1CCc2c(sc3c2C(=O)NC(c2ccc4c(c2)OCO4)N3)C1 (centres undefined)	DRD3 antagonist -126
C/C(=N\Nc1nc2ccccc2s1)c1ccc(Br)s1	GLP1R cytotox inconclusive, GLP1R inv ag 10µM (no result: ClpP mod)
CCOC(=O)/C(=C/c1c2ccccc2cc2ccccc12)NC(=O)c1ccccc1	GLP1R inv ag 4.5µM
C/C(=N/NC(=O)c1cc2ccccc2cc1O)C1C(=O)c2ccccc2C1=O	DRD3 antagonist -56.4, GLP1R cytotox inconclusive, GLP1R inv ag inconclusive
CC(C)Cc1nn2cc(-c3cccc(Br)c3)nc2s1	GLP1R inv ag inconclusive, D3 ag 66 (no result: DRD3 antagonist, GLP-1R agonist)
CCOC(=O)c1c(N)sc(C(=O)Nc2ccc3c(c2)OCO3)c1C	GLP1R cytotox inconclusive, GLP1R inv ag 5.6µM
COC(=O)CCNC(=O)NC(CCC(C)C)c1c(-n2cccc2)sc2c1CCN(C)C2 (centres undefined)	none (no result: DRD3 antagonist, GLP-1R agonist)
CCCCOc1ccc(NC(=O)CSc2nnnn2C)cc1	DRD3 antagonist -113
OCCN1CCN(CCOc2ccccc2-c2ccccc2)CC1	DRD3 antagonist -85, GLP1R inv ag inconclusive
Cc1ccc(OCc2ccc(-c3nc(C#N)c(NCc4ccccc4Cl)o3)o2)cc1	ClpP mod 25.1µM (no result: DRD3 antagonist, GLP-1R agonist)
CCN(CC)CCN1C(=O)c2ccccc2NC1c1ccc(OC)c(COc2ccc(NC(C)=O)cc2)c1 (centres undefined)	none (no result: DRD3 antagonist, GLP1R cytotox, GLP1R inv ag, D3 ag, GLP-1R agonist)
O=C(Nc1cccc(Cl)c1)Nc1csc([N+](=O)[O-])c1	GLP1R cytotox inconclusive, GLP1R inv ag 6.31µM (no result: ClpP mod)
COc1ccc(-c2ccc3c(N)c(C(=O)Nc4ccc(C)cc4C)sc3n2)cc1OC	none (no result: DRD3 antagonist, GLP-1R agonist)
COCCn1c(C)cc(C(=O)COC(=O)c2ccc3ncsc3c2)c1C	DRD3 antagonist -55
Cn1nnnc1NCc1cccc(Cl)c1	none
CN(C(=O)c1cccc(NC(=O)Cc2ccc(NC(=O)C3CCN(C(=O)CCc4ccccc4)CC3)cc2)c1)C1CCCCC1	none
CN(C)C(=O)N1CCC(C(=O)NCc2ccc(F)cc2Cl)CC1	none
Nc1c(Cl)cc(C(=O)NC2CC2)cc1Cl	none (no result: ClpP mod)
C=CCn1c(O)c(C2=c3ccccc3=NC2=O)s/c1=N/c1nccs1	none
COc1ccc(Cn2c(=O)n(-c3ccc(F)c(Cl)c3)c(=O)c3c2c2cc(OC)ccc2n3C)cc1	ClpP mod inconclusive (no result: DRD3 antagonist)
CCOC(=O)c1c(-c2ccccc2)c2cc(OC)ccc2n1CCCN(C)C	DRD3 antagonist -72
c1ccc(COCCN2CCN(CCOCc3ccccc3)CC2)cc1	DRD3 antagonist -69
Cc1cccn2c(=O)nc(SCC(=O)N3CCC(Cc4ccccc4)CC3)nc12	DRD3 antagonist -58.5
CCN1CCN(Cc2c(OC)ccc3ccccc23)CC1	DRD3 antagonist inconclusive
CN(C(=O)COC(=O)c1ccc2c(c1)OCO2)C1CCCCC1	GLP1R inv ag inconclusive (no result: ClpP mod)
CC(=O)Nc1ccc(CN2CCN(c3cccc(C(F)(F)F)c3)CC2)cc1	DRD3 antagonist -92.1
CCn1nc(C(=O)Nc2ccc(S(=O)(=O)Nc3ncccn3)cc2)c2ccccc2c1=O	none (no result: ClpP mod)
CCN(CC)C(=O)/C(C#N)=C/c1cc(O)c(O)c([N+](=O)[O-])c1	none (no result: ClpP mod, DRD3 antagonist, GLP1R cytotox, GLP1R inv ag)
CCc1c(C)[nH]c2nc3ccccc3n2c1=O	ClpP mod 28µM
CC(C)Sc1nc2ccccc2c(=O)[nH]1	none
Cc1sc2ncn(CC(=O)Nc3ccc(C(C)C)cc3)c(=O)c2c1S(=O)(=O)N1CCN(c2ncccn2)CC1	none (no result: DRD3 antagonist)
CCn1c(=O)n(CC)c2cc(N3CCCC3)c(NC(=O)Nc3cc(C)cc(C)c3)cc21	ClpP mod inconclusive (no result: DRD3 antagonist, GLP-1R agonist)
CCC1(c2ccccc2)SCC(c2ccccc2)=NC1=O (centres undefined)	GLP1R inv ag 3.16µM (no result: ClpP mod)

Compound activity as filed in PubChem BioAssay.
